Laboratory results: PubChem BioAssay (NCATS)
Inconclusive results are not listed. Entries that show only a call come without a potency. Unmarked numbers belong to inactive results. Active and inactive are the calls of the source. The call rests on the fitted dose curve; in most records, active means well fitted curve in the direction sought with a large enough effect; inconclusive means small, poorly fitted or top-dose-only effect, or another doubt; inactive means no such curve, though single readings can be large; an effect the other way counts as inactive or inconclusive.

Key:
[1] = biological target: Cellular tumor antigen p53 (Homo sapiens) (UniProt P04637); experiment: Primary qHTS for small molecule compounds that upregulate eGFP-tagged delta133p53alpha (in N-terminal) cells. (AID 2060322); conditions: NCI-H358 eGFP-delta133p53alpha fluorescence, 24 h; activation: active compounds read high; further: nearly all actives have a fitted effect of over 75% in size; further: potency means the concentration at half of the fitted maximal effect;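 on activation: cells pre-induced with doxycycline then dosed without doxycycline; series mostly up to about 56 µM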
Chain of Cellular tumor antigen p53 (Homo sapiens) (P04637 whole entry, looked up): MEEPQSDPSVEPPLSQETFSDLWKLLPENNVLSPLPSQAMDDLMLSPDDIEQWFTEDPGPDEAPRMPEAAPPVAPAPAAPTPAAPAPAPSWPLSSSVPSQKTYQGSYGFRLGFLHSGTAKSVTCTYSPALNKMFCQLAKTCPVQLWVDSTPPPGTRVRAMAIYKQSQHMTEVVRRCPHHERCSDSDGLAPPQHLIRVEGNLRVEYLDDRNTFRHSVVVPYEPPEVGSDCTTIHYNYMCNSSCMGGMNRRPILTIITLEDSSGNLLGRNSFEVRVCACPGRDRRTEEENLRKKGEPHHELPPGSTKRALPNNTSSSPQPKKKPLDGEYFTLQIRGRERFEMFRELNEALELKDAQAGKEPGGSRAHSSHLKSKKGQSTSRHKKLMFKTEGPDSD
Outline: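 NCI-H358 cells pre-induced 24 h with 10 ng/ml doxycycline for eGFP-delta133p53alpha, plated dox-free and exposed 24 h at 37C to titrated compounds. Fixed, Hoechst-stained; gated GFP peak intensity by laser scanning cytometry, normalized to DMSO (0%) and 57.5 uM 5-azacytidine (100%).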

[2] = biological target: Aldehyde dehydrogenase, mitochondrial (Homo sapiens) (UniProt P05091); experiment: qHTS for Inhibitors of the Aldehyde Dehydrogenase Family (ALDH2) Primary screen (AID 2061308); further: nearly all actives have a fitted effect of over 55% in size
[3] = biological target: Retinaldehyde dehydrogenase 3 (Homo sapiens) (UniProt P47895); experiment: qHTS for Inhibitors of the Aldehyde Dehydrogenase Family (ALDH1A3) Primary screen (AID 2061315)

Structure (SMILES) | activation [1] | Potency [2] | Potency [3] | Potency [1]
C=C1C[C@]23C[C@H]1[C@@H](O)C[C@H]2[C@@]12C=C[C@H](O)[C@@](C)(C(=O)O1)[C@H]2[C@@H]3C(=O)O | -13% | inactive | inactive | 
C=C(C)C(O)COc1ccc(CC(=O)O)cc1 (configuration not stated) | 8.93% | inactive | inactive | 
OC1COC(OCC2OC(OCCc3ccccc3)C(O)C(O)C2O)C(O)C1O (configuration not stated) | -11.5% | inactive | inactive | 
C/C1=C\C[C@H](O[C@@H]2O[C@H](CO)[C@@H](O)[C@H](O)[C@H]2O)/C(C)=C/[C@H]2OC(=O)[C@H](C)[C@@H]2CC1 | -8.04% | inactive | inactive | 
O=C(O)Cc1cn([C@@H]2O[C@H](CO)[C@@H](O)[C@H](O)[C@H]2O[C@@H]2O[C@H](CO)[C@@H](O)[C@H](O)[C@H]2O)c2ccccc12 | 3.82% | inactive | inactive | 
C=C1C[C@]23C[C@H]1CC[C@H]2[C@@]12CC[C@H](O)[C@@](C)(C(=O)O1)[C@H]2[C@@H]3C(=O)O | 5.34% | inactive | inactive | 
CCC(C)/C=C(C)/C=C/C1=CC2=C(Cl)C(=O)C(C)(O)C(=O)C2(O)C(OC)O1 (configuration not stated) | 28.2% | inactive | inactive | 
CC1(C)CC[C@]2(C(=O)O[C@@H]3O[C@H](CO)[C@@H](O)[C@H](O)[C@H]3O)CC[C@]3(C)C(=CCC4[C@@]5(C)CC[C@H](O[C@@H]6O[C@H](C(=O)O)[C@@H](O)[C@H](O)[C@H]6OC6OC(CO)C(O)C(O)C6O)C(C)(C)C5CC[C@]43C)[C@@H]2C1 (some centres not stated) | -5.36% | inactive | inactive | 
CC/C=C\CCO[C@@H]1O[C@H](CO)[C@@H](O)[C@H](O)[C@H]1O | -18.3% | inactive | inactive | 
CC(=O)OC12CC(C)C(O)C1/C=C(/COC1OC(CO)C(O)C(O)C1O)CCC1C(/C=C(\C)C2=O)C1(C)C (configuration not stated) | -9.16% | inactive | inactive | 
CC(C)=CCC[C@](C)(O[C@@H]1O[C@H](CO[C@@H]2OC[C@H](O)[C@H](O)[C@H]2O)[C@@H](O)[C@H](O)[C@H]1O)[C@H]1CC[C@]2(C)[C@@H]1[C@H](O)C[C@@H]1[C@@]3(C)CC[C@H](O[C@@H]4O[C@H](CO)[C@@H](O)[C@H](O)[C@H]4O[C@@H]4O[C@H](CO)[C@@H](O)[C@H](O)[C@H]4O)C(C)(C)[C@@H]3CC[C@]12C | 9.67% | inactive | inactive | 
CC1=CC(=O)C2C(C)(C)CCC[C@]2(C)[C@H]1CO (some centres not stated) | -3.82% | inactive | inactive | 
COc1cc(O)cc(C)c1C(=O)O[C@H]1[C@@H](O)[C@@H](n2ccc(=O)[nH]c2=O)O[C@@H]1CO | -9.16% | inactive | inactive | 
C=C(C(=O)O)[C@@H]1CC[C@@]2(C)CC[C@@H](O)C(=C)C2C1 (some centres not stated) | 22.9% | inactive | inactive | 
CC(=O)O[C@@H]1CC2C(/C=C(\C)C(=O)[C@@]3(O)C[C@@H](C)[C@H](OC(=O)c4ccccc4)C3/C=C/1C)C2(C)C (some centres not stated) | -10.7% | inactive | inactive | 
CC(=O)c1ccc(O[C@@H]2OC[C@@H](O)[C@H](O)[C@H]2O[C@]2(CO)O[C@H](CO)[C@@H](O)[C@@H]2O)c(O)c1 | -9.92% | inactive | inactive | 
C#CCOc1ccc2c(c1)c(-c1ccc(C(C)C)cc1)nc(=O)n2C(C)C | -0.893% | inactive | inactive | 
C[C@H](NC(=O)C(C)(C)Oc1ccc(C(F)(F)F)cn1)[C@@H](Cc1ccc(Cl)cc1)c1cccc(C#N)c1 | 5.36% | inactive | inactive | 
CC1=CC23[C@H](C=C(C(=O)O)[C@@H]2COC(=O)[C@]3(O)CO)[C@@H]1C (some centres not stated) | -6.87% | inactive | inactive | 
O=C(/C=C/c1ccc(O)cc1)OC[C@@]1(O)C=C[C@@H]2C(C(=O)O)=CO[C@@H](O[C@@H]3O[C@H](CO)[C@@H](O)[C@H](O)[C@H]3O)[C@@H]21 | -4.46% | inactive | inactive | 
CCCOc1ccc(-c2nc(OC)c3ccccc3n2)cc1 | -5.67% | inactive | inactive | 
CC1(C)CC[C@]2(C(=O)O)CC[C@]3(C)C(=CCC4[C@@]5(C)C(=O)C[C@H](O)[C@@](C)(CO)C5CC[C@]43C)[C@@H]2C1 (some centres not stated) | -11.5% | inactive | inactive | 
COCC1OC(n2cnc3c(=O)[nH]cnc32)C(O)C1O (configuration not stated) | 6.11% | inactive | inactive | 
CC1(C)CC23[C@@H]4CC(=O)[C@@H]2COC(=O)[C@@H]3CC[C@H]41 | -5.36% | inactive | inactive | 
COc1ccc(C2OCC3C(c4cc(OC)c5c(c4)OCO5)OCC23)cc1OC (configuration not stated) | -8.4% | inactive | inactive | 

Structure (SMILES) | activation [1] | Potency [2] | Potency [3] | Potency [1]
CC(C(=O)Nc1cc(C#N)ccc1CCCC(=O)O)c1ccc(F)c2ccccc12 (configuration not stated) | 17.9% | inactive | inactive | 
COC(=O)C[C@H]1[C@]2(C)C3=C(C)[C@H](c4ccoc4)C[C@H]3O[C@@H]2[C@H](O)C2[C@](C)(C(=O)OC)C=CC(=O)[C@@]21C (some centres not stated) | 2.29% | inactive | inactive | 
COc1ccc([C@@]2(O)c3c(ccc(CC=C(C)C)c3O)NC(=O)[C@@H]2OC)cc1 | -19.1% | inactive | inactive | 
CN1CCc2cc3c(cc2C(=O)Cc2cc4c(cc2C1)OCO4)OCO3 | -8.04% | inactive | inactive | 
COc1ccc(CCC(=O)O)c(O[C@@H]2O[C@H](CO)[C@@H](O)[C@H](O)[C@H]2O)c1 | -13.7% | inactive | inactive | 
CC1=CCC2C(C)(C)CCCC2(C)C1CC12OC1C(O)C(CO)=CC2O (configuration not stated) | -16.8% | inactive | inactive | 
CC1(C)CC[C@]2(C(=O)O)CC[C@]3(C)C(=CCC4[C@@]5(C)CC[C@H](O[C@@H]6O[C@H](CO)[C@@H](O)[C@H](O)[C@H]6O[C@@H]6O[C@H](CO)[C@@H](O)[C@H](O)[C@H]6O)[C@@](C)(CO)C5CC[C@]43C)[C@@H]2C1 (some centres not stated) | 9.82% | inactive | inactive | 
CN(C)C/C=C/C(=O)Nc1cc2c(Nc3ccc(F)c(Cl)c3)ncnc2cc1OC1CCOC1 (configuration not stated) |  | inactive | inactive | 7.57 µM (active)
C=C1OC2CC(C(=O)O)C=CC2NC1=O (configuration not stated) | -19.8% | inactive | inactive | 
Cc1cnc(NC(=O)Nc2cc(Br)c(C)cc2OCC2CNCCO2)cn1 (configuration not stated) | 11.6% | inactive | inactive | 
CCC(CC)Nc1nc(C)c(-c2ccc(OC(F)(F)F)cc2OC)nc1OC | -3.57% | inactive | inactive | 
CC1=C2CC(O)(C(C)(C)O)C(O[C@@H]3O[C@H](CO)[C@@H](O)[C@H](O)[C@H]3O)CC(C)C2CC1=O (some centres not stated) | -3.05% | inactive | inactive | 
COC(=O)[C@H](OC(C)=O)[C@H]1C(C)(C)C(=O)[C@H]2CC3=C4CC(=O)O[C@@H](c5ccoc5)[C@]4(C)CCC3[C@@]1(C)C2=O (some centres not stated) | 2.68% | inactive | inactive | 
C/C=C/C=C/C=C/C(=O)O[C@@H]1[C@@H](OC)C2=C(C(=O)N(C(C)C(=O)O)C2)[C@@]2(C)CCCC(C)(C)[C@H]12 (some centres not stated) | -2.68% | inactive | inactive | 
C=C1[C@@H]2CC[C@@H]3[C@@](CCC4C(C(=O)O)(C(=O)O)C[C@@H](O[C@@H]5O[C@H](CO)[C@@H](O)[C@H](O)[C@H]5OC(=O)CC(C)C)C[C@]43C)(C2)[C@H]1O (some centres not stated) | -16% | inactive | inactive | 
C=CC(C)(C)c1[nH]c2cc3c(cc2c1CC1NC(=O)C2=CCCN2C1=O)C=CC(C)(C)O3 (configuration not stated) | -10.7% | inactive | inactive | 
CC(C)=CCC[C@](C)(O[C@@H]1O[C@H](CO[C@@H]2OC[C@@H](O)[C@H](O)[C@H]2O)[C@@H](O)[C@H](O)[C@H]1O)[C@H]1CC[C@]2(C)[C@@H]1[C@H](O)C[C@@H]1[C@@]3(C)CC[C@H](O[C@@H]4O[C@H](CO)[C@@H](O)[C@H](O)[C@H]4O)C(C)(C)[C@@H]3CC[C@]12C | 6.33% | inactive | inactive | 
CC1(CO)CC2C(O)C3=C(CC(C)(O)C2C1)C(=O)OC3 (configuration not stated) | -12.2% | inactive | inactive | 
O=C(/C=C/c1ccc(O)cc1)OC1[C@H](O)CC(O)(C(=O)O)C[C@H]1O (some centres not stated) | -0.763% | inactive | inactive | 
C[C@@H]1O[C@@H](O[C@H]2[C@H](O[C@H]3[C@H](O[C@H]4CC[C@@]5(C)C(CC[C@]6(C)C5CC=C5[C@@H]7CC(C)(C)C[C@@H](O)[C@]7(C)CC[C@]56C)[C@@]4(C)CO)O[C@H](C(=O)O)[C@@H](O)[C@@H]3O)O[C@H](C(=O)O)[C@H](O)[C@@H]2O)[C@H](O)[C@H](O)[C@H]1O (some centres not stated) | 6.87% | inactive | inactive | 
COc1c2c(c(C)c3c1C(=O)OC3)O[C@@]1(C)CCC3(C(C)(C)O)OC(=O)CC[C@]3(C)[C@H]1C2 (some centres not stated) | 4.58% | inactive | inactive | 
CN(C)CC1CCOC1(c1ccccc1)c1ccccc1 (configuration not stated) | -7% | inactive | inactive | 
CC1(C)CCC2(C(=O)OC3OCC(O)C(O)C3O)CCC3(C)C(=CCC4C5(C)CC(O)C(OC6OC(COC7OCC(O)C(O)C7O)C(O)C(O)C6O)C(C)(C)C5CCC43C)C2C1 (configuration not stated) | 4.46% | inactive | inactive | 
O=C(O)CCCCCC[C@H]1C(=O)NC(=O)N1CC[C@@H](O)C1CCCCC1 | -1.67% | inactive | inactive | 
